# Screens (PubChem BioAssay)
# Marburg entry inh = qHTS for inhibitors of binding or entry into cells for Marburg Virus; Marburg virus pseudotyped entry inhibition, cell reporter; Potency, µM (titrated, usually from 37.8 µM), hits mostly inhibitors; 1.8% of 300,000 active; AID 540276, 2011; calls by dose curve; tested in HEK293 cells
# Lassa entry inh = qHTS for Inhibitors of binding or entry into cells for Lassa Virus | Lassa virus pseudotype entry inhibition, cell reporter | Potency, µM (titrated, usually from 37.9 µM), hits mostly inhibitors | 1.2% of 300,000 active; calls by dose curve; tested in HEK293 cells; note: nearly all actives have a fitted effect of over 50% in size
# VACV Venus inh = qHTS for Stage-Specific Inhibitors of Vaccinia Orthopoxvirus: Venus Reporter Primary qHTS. Vaccinia virus Venus reporter expression, fluorescence. Potency, µM (doses to about 36.5 µM), hits mostly inhibitors. 0.46% of 330,000 active. AID 720580, 2013; calls by dose curve; tested in A549 cells; note: nearly all actives have a fitted effect of over 30% in size
# HCV inh = qHTS Assay for Inhibitors of Hepatitis C Virus (HCV). Huh7.5.1 HCVcc-Cre infection, luciferase reporter, 44 h. Potency, µM (doses to about 41.8 µM), hits mostly inhibitors. 3.4% of 340,000 active. AID 651820, 2012; active = well fitted inhibition curve with a large enough effect; inconclusive = small, poorly fitted or top-dose-only effect, or another doubt; inactive = no such curve, though single readings can be large or run the other way
#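 Seed cells (1,000/well) for 4 h; treat with compound and infect with HCVcc-Cre, moi about 0.5. Incubate 44 h, then detect luciferase activity.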
# HCMV antiviral = qHTS Assay for inhibitors of the human cytomegalovirus (HCMV) | AID 1259415, 2018 | HFF cells, HCMV-luciferase reporter, 72 h; active compounds read low | activity change, negative = inhibition, % at 57.5 µM | 4.5% of 410,000 active; in the data active = activity change below about -60%; inconclusive = no clear call, values can overlap the other calls; inactive = above about -39%
#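 Inhibition of viral replication was scored as loss of reporter luminescence in HFFs infected with HCMV-luciferase (MOI 1 PFU/cell) for 72 h; compounds tested at 2 doses, normalized to buffer and Salinomycin controls.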
# VACV mCherry inh = qHTS for Stage-Specific Inhibitors of Vaccinia Orthopoxvirus: mCherry Reporter Primary qHTS. 0.63% of 310,000 active. Potency, µM (top dose mostly 36.5 µM), actives largely listed as inhibitors. Vaccinia virus mCherry reporter infection, fluorescence; calls by dose curve; tested in A549 cells; note: nearly all actives have a fitted effect of over 35% in size
# Hits are given with their value; – = inactive; ? = inconclusive; · = no result shown. An excerpt weighted towards active compounds, which were near 7.8% of everything screened.
SMILES,Marburg entry inh,Lassa entry inh,VACV Venus inh,HCV inh,HCMV antiviral,VACV mCherry inh
O=C(NC1CCCCCCC1)C1CCN(c2nc3ccccc3o2)CC1,?,?,·,?,-88,·
CCc1ccc(OCc2cc(=O)n3cc(C)sc3n2)cc1,–,–,–,·,–,–
c1ccc(-c2cc(-c3nc4ccccc4[nH]3)c3ccccc3n2)cc1,?,?,?,?,-94.2,?
COc1ccc(CC(=O)NNC(=S)Nc2ccccc2)cc1Cl,–,–,–,–,-70,–
CC1CCN(S(=O)(=O)c2ccc(C(=O)Nc3nnc(C4=COCCO4)o3)cc2)CC1,·,·,·,?,-70,·
Cc1cc(C(=O)CN2C(=O)c3ccccc3S2(=O)=O)c(C)n1-c1ccccc1,8.9µM,1.6µM,–,?,-89,–
CCOc1ccc(CCNC(=O)c2cnc3c(-c4ccc(F)cc4)c(C)nn3c2C)cc1OCC,·,–,–,·,–,–
CCCCCCn1c(SCC(C)C)nc2c1c(=O)[nH]c(=O)n2C,–,–,–,?,–,·
Cc1ccc(CN2CCN(C3CCN(C(=O)c4ccccc4)CC3)C(=O)C2=O)cc1,·,–,–,·,?,–
